Compound activity: PubChem BioAssay, NMMLSC
A selection: hits, their analogues and other compounds. The true share with any hit is near 1.2%.
MEP2-GFP yeast: modulators of MEP2-GFP levels in yeast, primary screen, S. cerevisiae, multiplex flow cytometry, MLPCN library; 330,000 compounds, 0.51% hits; S. cerevisiae MEP2-GFP strain, 3 h; 100% = DMSO control level; GFP response vs DMSO, % at 10 µM; AID 2016, 2009;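 active = GFP response versus DMSO above a set limit, roughly screen mean plus 3 SD, cut at about 180% in these data; inconclusive = fewer than 70 cells counted for a yeast strain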;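 note: median GFP fluorescence of the barcode-gated MEP2-GFP cells per well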
Pemphigus Ab inh: inhibitors of pemphigus antibody binding to DSG3, primary screen, biochemical, bead-based, flow cytometry, scFv-GFP; Desmoglein-3 (Homo sapiens), P32926; DSG3-coupled beads, scFv-anti-DSG3-GFP binding; hits give low values; binding (percent of control), % at 10 µM; AID 588358, 2011; 310,000 compounds, 0.48% hits;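 active = binding more than 3 SD below its plate's average and above zero; inconclusive = below that plate limit but binding exactly zero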;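 note: hits lower antibody fragment binding to DSG3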
Target sequence (P32926 whole entry, looked up, the tested form may be a part): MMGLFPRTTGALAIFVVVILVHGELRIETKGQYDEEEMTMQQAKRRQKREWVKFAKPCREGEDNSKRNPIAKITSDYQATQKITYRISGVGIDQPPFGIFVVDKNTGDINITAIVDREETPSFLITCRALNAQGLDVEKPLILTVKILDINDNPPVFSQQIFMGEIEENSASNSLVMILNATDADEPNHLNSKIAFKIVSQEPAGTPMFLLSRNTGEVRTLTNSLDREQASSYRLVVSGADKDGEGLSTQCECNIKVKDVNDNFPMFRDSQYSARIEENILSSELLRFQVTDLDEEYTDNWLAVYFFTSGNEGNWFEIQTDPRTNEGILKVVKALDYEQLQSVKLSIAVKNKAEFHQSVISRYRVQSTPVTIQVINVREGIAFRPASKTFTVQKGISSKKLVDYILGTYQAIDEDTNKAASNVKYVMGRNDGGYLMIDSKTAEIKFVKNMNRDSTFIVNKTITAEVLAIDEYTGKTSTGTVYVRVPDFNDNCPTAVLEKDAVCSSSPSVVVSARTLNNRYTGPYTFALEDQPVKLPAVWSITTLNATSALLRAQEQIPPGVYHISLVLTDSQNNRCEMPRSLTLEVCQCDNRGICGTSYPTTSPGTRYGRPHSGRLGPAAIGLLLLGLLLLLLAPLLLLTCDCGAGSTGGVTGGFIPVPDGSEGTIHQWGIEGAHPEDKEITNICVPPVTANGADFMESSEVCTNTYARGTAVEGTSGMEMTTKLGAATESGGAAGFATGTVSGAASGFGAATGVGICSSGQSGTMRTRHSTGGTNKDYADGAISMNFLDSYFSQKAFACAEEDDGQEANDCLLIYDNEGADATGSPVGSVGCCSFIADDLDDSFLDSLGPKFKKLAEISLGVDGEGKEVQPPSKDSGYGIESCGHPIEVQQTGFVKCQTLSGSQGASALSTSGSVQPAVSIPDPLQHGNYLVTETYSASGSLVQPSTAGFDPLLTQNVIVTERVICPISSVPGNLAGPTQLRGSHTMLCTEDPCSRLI
LAP4-GFP MLPCN: modulators of LAP4-GFP expression in yeast, primary screen, S. cerevisiae, multiplex flow cytometry, MLPCN library. 3 h; median GFP as percent of DMSO wells. GFP response vs DMSO, % at 10 µM. 320,000 compounds, 0.34% hits. AID 2023, 2009;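 active = GFP response vs DMSO above a set limit, about the screen mean plus 3 SD, cut at about 150% in these data; inconclusive = under 70 cell events counted for the yeast strain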
RPL19A TOR yeast: RPL19A-GFP expression modulators in yeast, primary screen, cell-based, S. cerevisiae, multiplex flow cytometry, MLPCN; S. cerevisiae RPL19A-GFP strain, 3 h; hits give low values; 330,000 compounds, 0.3% hits; percent response vs DMSO, % at 10 µM;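 active = percent response vs DMSO below 50%; inconclusive = fewer than 70 events counted for the yeast strain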;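 note: median channel GFP fluorescence of the barcoded RPL19A-GFP strain; ratio of sample median GFP to plate DMSO average so 100% = DMSO; lower means less RPL19A-GFP as with rapamycin TOR inhibition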
CIT2 TOR yeast: modulators of CIT2-GFP expression in yeast, primary screen, S. cerevisiae, GFP fusion, multiplex flow cytometry, MLPCN library; S. cerevisiae CIT2-GFP strain, 3 h; 100 means same as DMSO wells; GFP response vs DMSO, % at 10 µM; 320,000 compounds, 0.065% hits;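 active = GFP response relative to DMSO above a set limit, near the screen mean plus 3 SD, cut at about 150% in these data; inconclusive = Fewer than 70 cells measured for a yeast strain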;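 note: ratio of well median GFP fluorescence to mean of DMSO wells on the plate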
AGP1-GFP MLPCN: modulators of AGP1-GFP expression in yeast TOR pathway, primary screen, cell-based, multiplex flow cytometry, S. cerevisiae, MLPCN library | 3 h; GFP as percent of DMSO wells | GFP response vs DMSO, % at 10 µM | 320,000 compounds, 0.02% hits | AID 2066, 2009;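 active = GFP response relative to DMSO above a set limit, near screen average plus 3 SD, cut at about 150% in these data; inconclusive = fewer than 70 cells counted for the yeast strain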;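 note: median GFP channel fluorescence of the gated AGP1 strain per well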
Active calls of the source: *; ? = inconclusive; · = not tested or not shown; ! = not active in a repeat; [ ] = dose if it differs, or a comment.

SMILES	MEP2-GFP yeast	Pemphigus Ab inh	LAP4-GFP MLPCN	RPL19A TOR yeast	CIT2 TOR yeast	AGP1-GFP MLPCN
COc1ncnc2c1oc1nc(C(C)C)c3c(c12)CC(C)(C)OC3	531*[may fluoresce violet]	80	89	44*[may fluoresce violet]	·	28
COc1cccc(C(=O)Nc2ccc3nc(N4CCN(c5ncccn5)CC4)cc(C)c3c2)c1OC	272*[may fluoresce violet]	·	71	18*[may fluoresce violet]	?	?
O=C(Nc1ccc(Br)cc1)C1C2C=CC3(O2)C1C(=O)N(CCN1CCOCC1)C3C(=O)NC1CCCCC1 (configuration not stated)	438*[may fluoresce violet]	·	88	57	?	25
Cc1c(C(=O)N2CCCCC2)c(S(=O)(=O)N2CCC(C)CC2)c(C)n1C	105	·	91	90	100	91
N#CCCn1cc(CNC2CCC(O)CC2)c2ccccc21 (configuration not stated)	245*[may fluoresce violet]	119	60	46*[may fluoresce violet]	?	?
O=[N+]([O-])c1ccc(N2N=C(c3ccccc3)CC2c2ccccc2O)cc1 (configuration not stated)	299*[may fluoresce violet]	101	98	68	?	24
O=C(CN(Cc1ccccc1Cl)C(=O)c1csnn1)NCc1ccc(F)cc1	103	80	99	100	98	99
NCCSc1c(-c2ccc(F)cc2)[nH]c2ccccc12	616*[may fluoresce violet]	98	101	74	?	25
CC(C)[C@H](N)C(=O)N[C@H]1CCC2C3CC=C4C[C@@H](O)CC[C@]4(C)C3CC[C@@]21C (some centres not stated)	·	100	·	·	·	·
O=C(CN1CCCC1)Nc1cc(C(F)(F)F)cc(C(F)(F)F)c1	125	104	151*	90	98	131
O=C(Nc1cccc(NC(=O)c2cccnc2)c1)c1cccnc1	106	103	105	111	111	111
CCCCOC(=O)c1ccc(NC(=O)/C=C/c2cccs2)cc1	100	106	99	102	91	90
Cc1cnc(NC(=O)CSc2nnc(COc3c(C)cccc3C)o2)s1	102	82*	100	98	98	98
O=C(/C=C/c1ccccc1)Nc1ncn[nH]1	97	99	163*	92	89	94
COC(=O)c1ccc(OC(=O)CS(=O)c2ccccc2[N+](=O)[O-])cc1 (configuration not stated)	191*[may fluoresce violet]	98	220*[may fluoresce violet]	69	?	21
CCOc1cc(C2C3=C(CCCC3=O)N(CC(=O)O)C3=C2C(=O)CCC3)ccc1OC	88	116	78	94	88	86
CNC(=O)/C(C#N)=C/c1c(N2CCCCCC2)nc2ccccn2c1=O	216*	103	93	77	80	21
COC(CNC(=O)Cn1nc(Cc2ccncc2)c2ccccc2c1=O)OC	103	107	99	100	108	99
O=S(=O)(NCc1ccccc1)c1ccc(S(=O)(=O)N(Cc2ccccn2)Cc2ccco2)cc1	99	76*	93	100	100	100
Cc1noc(C)c1CSCC(=O)Nc1nc(-c2ccc(F)c(F)c2)cs1	98	102	113	98	98	107
O=C(O)c1ccc(NS(=O)(=O)Cc2ccc(Cl)c(Cl)c2)cc1	·	125	·	·	·	·
CSc1nc(SCC(=O)O)c2sc3nc(-c4ccccc4)c4c(c3c2n1)CCC4	·	66*	·	·	·	·
CCN(CC)C(=O)COc1ccc(/C=C(\C#N)S(=O)(=O)c2ccccc2)cc1OC	89	105	106	100	88	100
COc1ccc(-c2nnc(COc3ccc4ccccc4c3)o2)cc1OC	99	101	99	95	80	88
COCc1cc(C)n(CC(=O)Nc2ccc(Cl)cc2Cl)c(=O)c1C#N	108	-3.1*	97	98	104	100
SMILES	MEP2-GFP yeast	Pemphigus Ab inh	LAP4-GFP MLPCN	RPL19A TOR yeast	CIT2 TOR yeast	AGP1-GFP MLPCN
O=C(CCCN1CCC(O)(c2ccc(Br)cc2)CC1)c1ccc(F)cc1	91	114	101	96	78	81
C=CCOc1ccc(C(=O)n2cc(C(=O)OC)c3ccccc32)cc1	186*	113	106	99	92	90
COc1ccc2nc(C)cc(Nc3ccc(N4CCN(C)CC4)cc3)c2c1	108	98	95	102	106	97
Clc1ccc(-c2nc(NCCCN3CCOCC3)c3ccccc3n2)cc1	93	99	96	94	92	97
Cc1ccc(-n2nnnc2SCC(=O)c2c(N)n(CC(C)C)c(=O)n(C)c2=O)cc1	104	84*	99	100	103	99
CC(=O)N=c1sc(S(N)(=O)=O)nn1C	102	-12*	125	99	84	92
COc1ccc(CNC(=O)c2ccc(Cl)c(NC3=NC4CS(=O)(=O)CC4S3)c2)cc1 (configuration not stated)	93	68*	89	97	87	95
COc1ccc(C2(CNC(=O)C(=O)Nc3ccc(C)cc3)CCOCC2)cc1	101	99	98	99	97	94
CCOC(=O)Nc1ccc2c(c1)N(C(=O)CCN1CCN3CCCC3C1)c1ccccc1CC2 (configuration not stated)	103	98	103	101	93	102
COC(=O)C(=Cc1ccccc1[N+](=O)[O-])C(=O)OC	101	?	100	96	100	94
Cc1ccccc1C(=O)NNC(=S)NC(=O)COc1ccccc1	102	121	146	106	90	92
COc1ccc(N2CCN(C(=O)NCc3ccc(OC)c(OC)c3)CC2)cc1	105	·	95	97	92	97
COc1ccc(-n2c(SCC(=O)O)nc3sc4c(c3c2=O)CCCC4)cc1	98	79*	99	99	93	98
C/C(=N/O)c1ccc2c(c1)OCCOCCOc1cc(/C(C)=N/O)ccc1OCCOCCO2	102	104	86	105	99	93
Cc1cc(=O)n2nc(-c3ccccc3)sc2n1	94	82	99	100	108	95
COc1ccc2cc(-c3cc(C(=O)O)c4ccccc4n3)ccc2c1	308*	·	135	94	·	105
COc1cccc(NC(=O)c2ccc3c(c2)CCCC3)c1	77	96	174*	77	57	84
c1ccc(CSc2ccc(-c3ccc4c(c3)OCO4)nn2)cc1	103	1.2*	71	110	116	91
CN(C)N=C1c2cc(S(=O)(=O)N(C)C)ccc2-c2ccc(S(=O)(=O)N(C)C)cc21	101	100	95	102	105	101
